Assay [1] concerns RIVA. Put plainly: growth inhibition by drug alone (1 - RLU/untreated control) (fraction); higher = stronger inhibition. As to conditions: 177Lu-lilotomab satetraxetan 0 ug/ml. Summed up: (§1)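 With or without 18 h pretreatment by a radiolabelled anti-CD37 antibody conjugate (~600 MBq/mg; 0.5 µg/ml RIVA, 1 µg/ml U-2932), RIVA and U-2932 cells were washed and plated at 3,000 cells/well. Pre-printed compound doses were 10/100 nM for RIVA and 10/1,000 nM for U-2932. Growth inhibition uses RealTime-Glo RLU relative to the untreated no-drug wells. The calculation is 1 − RLU/mean of 48 such wells per plate, with reads daily from day 3 after 1 h at 37°C.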

For assay [2], the system named is U-2932. Briefly: growth inhibition by drug plus 177Lu-lilotomab satetraxetan (1 - RLU/untreated control) (fraction); higher = stronger inhibition. The conditions noted are these: 177Lu-lilotomab satetraxetan 1 ug/ml. Summed up: as §1
The subject of assay [3] is RIVA. The assay is described as above. As to conditions: 177Lu-lilotomab satetraxetan 0.5 ug/ml. An outline of the steps: as §1
Assay [4] deals with U-2932. Briefly: growth inhibition by drug alone (1 - RLU/untreated control) (fraction); higher = stronger inhibition. The conditions noted are these: 177Lu-lilotomab satetraxetan 0 ug/ml. Summed up:
as §1

Several values for one entry are separate records, joined by “and”; a condition that tells them apart may be missing. Equal values may be shown once.

The text below walks through data of the supplement of paper PMC6897291.

`CO[C@H]1C[C@@H]2CC[C@@H](C)[C@@](O)(O2)C(=O)C(=O)N2CCCC[C@H]2C(=O)O[C@H]([C@H](C)C[C@@H]2CC[C@@H](OCCO)[C@H](OC)C2)CC(=O)[C@H](C)/C=C(\C)[C@@H](O)[C@@H](OC)C(=O)[C@H](C)C[C@H](C)/C=C/C=C/C=C/1C` [Everolimus (RAD001)]: the “growth inhibition by drug alone” value was 0.776 in assay [1] (10 nM, time (day): 3); 0.768 in assay [1] (10 nM, time (day): 4); 0.744 in assay [1] (10 nM, time (day): 5); 0.653 in assay [1] (10 nM, time (day): 6); 0.811 in assay [1] (100 nM, time (day): 3); 0.826 in assay [1] (100 nM, time (day): 4). For the same compound, the “growth inhibition by drug alone” value in assay [1] (100 nM, time (day): 5) stood at 0.827; in assay [1] (100 nM, time (day): 6) it was 0.801. Also, the “growth inhibition by drug plus 177Lu-lilotomab satetraxetan” value in assay [2] (10 nM, time (day): 3) came out at 0.69; in assay [2] (10 nM, time (day): 4), 0.625; in assay [2] (10 nM, time (day): 5), 0.558; in assay [2] (10 nM, time (day): 6) it was 0.538; in assay [2] (1000 nM, time (day): 3), 0.719; in assay [2] (1000 nM, time (day): 4), 0.729. Also, the “growth inhibition by drug plus 177Lu-lilotomab satetraxetan” value in assay [2] (1000 nM, time (day): 5) was 0.706; in assay [2] (1000 nM, time (day): 6), 0.702; in assay [3] (10 nM, time (day): 3), 0.821; in assay [3] (10 nM, time (day): 4), 0.838; in assay [3] (10 nM, time (day): 5), 0.833; in assay [3] (10 nM, time (day): 6) it was 0.788. The “growth inhibition by drug plus 177Lu-lilotomab satetraxetan” value in assay [3] (100 nM, time (day): 3) was determined as 0.833; in assay [3] (100 nM, time (day): 4), 0.865; in assay [3] (100 nM, time (day): 5) it was 0.876; in assay [3] (100 nM, time (day): 6), 0.873.

In the case of `N#Cc1c(O)c2c(-c3ccc(-c4ccccc4O)cc3)csc2[nH]c1=O`, the “growth inhibition by drug alone” value is 0.017 in assay [1] (10 nM, time (day): 3); -0.0012 in assay [1] (10 nM, time (day): 4); -0.079 in assay [1] (10 nM, time (day): 5); -0.317 in assay [1] (10 nM, time (day): 6); -0.44 in assay [1] (100 nM, time (day): 3); -0.357 in assay [1] (100 nM, time (day): 4). Besides, the “growth inhibition by drug alone” value was -0.367 in assay [1] (100 nM, time (day): 5) and -0.39 in assay [1] (100 nM, time (day): 6). For the same compound, the “growth inhibition by drug plus 177Lu-lilotomab satetraxetan” value in assay [2] (10 nM, time (day): 3) was 0.00586; in assay [2] (10 nM, time (day): 4) it was 0.0777; in assay [2] (10 nM, time (day): 5), 0.105; in assay [2] (10 nM, time (day): 6), 0.108; in assay [2] (1000 nM, time (day): 3), 0.0618; in assay [2] (1000 nM, time (day): 4) it was 0.0835. The “growth inhibition by drug plus 177Lu-lilotomab satetraxetan” value stood at 0.123 in assay [2] (1000 nM, time (day): 5); 0.191 in assay [2] (1000 nM, time (day): 6); 0.57 in assay [3] (10 nM, time (day): 3); 0.613 in assay [3] (10 nM, time (day): 4); 0.615 in assay [3] (10 nM, time (day): 5); 0.612 in assay [3] (10 nM, time (day): 6). Moreover, the “growth inhibition by drug plus 177Lu-lilotomab satetraxetan” value came out at 0.402 in assay [3] (100 nM, time (day): 3); 0.488 in assay [3] (100 nM, time (day): 4); 0.487 in assay [3] (100 nM, time (day): 5); 0.49 in assay [3] (100 nM, time (day): 6).

For the compound `C/C(=C\C(=O)Nc1ccccc1C(=O)O)c1ccc2ccccc2c1`, the “growth inhibition by drug alone” value in assay [4] (10 nM, time (day): 4) was 0.0133 and 0.0332; in assay [4] (1000 nM, time (day): 3) it was -0.0224 and -0.014; in assay [4] (1000 nM, time (day): 5), -0.0613 and -0.0571; in assay [4] (1000 nM, time (day): 6) it was -0.273 and -0.127; in assay [1] (10 nM, time (day): 5), -0.0819 and -0.194; in assay [1] (10 nM, time (day): 6), -0.258 and -0.514. The “growth inhibition by drug plus 177Lu-lilotomab satetraxetan” value in assay [2] (10 nM, time (day): 3) is -0.0301 and -0.033; in assay [2] (10 nM, time (day): 5) it was 0.025 and 0.0323; in assay [2] (1000 nM, time (day): 3), -0.0817 and -0.0426; in assay [2] (1000 nM, time (day): 6) it was 0.0333 and 0.0305.
